In PubChem BioAssay (NCI):
Compounds without any hit were thinned out: in the full panel of roughly 79,000, 15% have a hit. A number with no mark means an inactive call. Calls of active or inactive are those of the source. Rule as the data show it: active = growth inhibition above about 70%; inactive = the rest.

Legend:
[1] = NCI Yeast Anticancer Drug Screen. Data for the rad50 strain (AID 155);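 also: 0% = growth of vehicle-only cultures of the same strain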; conditions: S. cerevisiae rad50 strain growth inhibition, hits give high values
Procedure, shortened: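 DNA repair mutant yeast, compound exposure, growth read-out; inhibition is taken relative to vehicle.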

[2] = NCI Yeast Anticancer Drug Screen. Data for the mec2-1 strain (AID 157); conditions: S. cerevisiae mec2-1 strain, hits give high values
Procedure, shortened: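 Readout is yeast growth inhibition, normalised to vehicle-treated controls, in the mec2-1 strain exposed to compound.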

[3] = NCI Yeast Anticancer Drug Screen. Data for the sgs1 mgt1 strain (AID 161);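 also: 0% = growth of cultures given vehicle only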; conditions: S. cerevisiae sgs1 mgt1 strain, hits give high values
Procedure, shortened: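 Growth of a repair-deficient yeast mutant was monitored after compound treatment and expressed as inhibition relative to vehicle-treated cultures.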

[4] = NCI Yeast Anticancer Drug Screen. Data for the cln2 rad14 strain (AID 165);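 also: 0% = growth equal to vehicle treated cultures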; conditions: S. cerevisiae cln2 rad14 strain, hits give high values
Procedure, shortened: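 Relative to vehicle controls, growth inhibition of compound-treated cln2 rad14 yeast was recorded.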

[5] = NCI Yeast Anticancer Drug Screen. Data for the bub3 strain (AID 167); conditions: S. cerevisiae bub3 mutant strain, hits give high values
Procedure, shortened: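 In this screen, a yeast mutant lacking normal mitotic checkpoint function is challenged with compound. Relative growth versus vehicle gives the inhibition value.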

[6] = NCI Yeast Anticancer Drug Screen. Data for the mlh1 rad18 strain (AID 175); conditions: S. cerevisiae mlh1 rad18 strain growth inhibition, hits give high values
Procedure, shortened: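 Test agents were incubated with a yeast strain of defined genotype (DNA damage repair defect). Inhibition of growth was derived by comparison with vehicle-exposed cultures.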

[7] = at 5.0 µM (retest, dose inferred, filed as 0.5)
[8] = at 50.0 µM (retest, dose inferred, filed as 5.0)

Compound	growth inhibition [1, 7]	growth inhibition [1, 8]	growth inhibition ([1]; at 50.0 µM)	growth inhibition [2, 7]	growth inhibition [2, 8]	growth inhibition ([2]; at 50.0 µM)	growth inhibition [3, 7]	growth inhibition [3, 8]	growth inhibition ([3]; at 50.0 µM)	growth inhibition [4, 7]	growth inhibition [4, 8]	growth inhibition ([4]; at 50.0 µM)	growth inhibition [5, 7]	growth inhibition [5, 8]	growth inhibition ([5]; at 50.0 µM)	growth inhibition [6, 7]	growth inhibition [6, 8]	growth inhibition ([6]; at 50.0 µM)
Cc1ccc(SCc2nc3ccccc3c(C)[n+]2[O-])cc1	2%	86% (active)	32.6%	4%	86% (active)	45.6%	-7%	87% (active)	55%	0%	53%	38%	-4%	76% (active)	55.9%	-7%	91% (active)	56.7%
CC(C)c1cc(=O)c2cc3[nH]c4ccccc4c3cc2[nH]1	-2%	92% (active)	49.9%	-2%	87% (active)	52.8%	-69%	96% (active)	50.9%	-18%	81% (active)	68.5%	-2%	94% (active)	10.6%	-9%	86% (active)	54.2%
c1c[n+](CCC2CCCCC2)ccn1	-15%	6%	89% (active)	-14%	-23%	97% (active)	-33%	-21%	94.3% (active)	-26%	10%	73.1% (active)	-6%	28%	63.7%	-28%	3%	69.5%
Cn1cnc([N+](=O)[O-])c1S	2%	1%	-4.8%	-2%	9%	16.2%	0%	-2%	8.45%	-5%	13%	44%	0%	3%	-0.8%	1%	9%	21.6%
CC(=O)Oc1c(C)cc(C)cc1Cc1cc(C(C)=O)cc(Cc2cc(C)cc(C)c2OC(C)=O)c1OC(C)=O	30%	91% (active)	94.5% (active)	17%	88% (active)	93.2% (active)	47%	91% (active)	95.6% (active)	28%	88% (active)	97% (active)	22%	87% (active)	94.3% (active)	46%	91% (active)	92.5% (active)
O=C1CC2Sc3ccccc3N=C2N1c1ccc(Cl)cc1Cl (configuration not stated)	36%	96% (active)	88.2% (active)	33%	100% (active)	93.2% (active)	42%	100% (active)	88.8% (active)	34%	73% (active)	65.2%	39%	99% (active)	92% (active)	47%	98% (active)	89.6% (active)
Oc1ccccc1C(=NNc1ccccc1)c1ccccc1O	40%	96% (active)	94.8% (active)	27%	98% (active)	94.8% (active)	46%	97% (active)	94.8% (active)	49%	97% (active)	95.8% (active)	42%	98% (active)	95.8% (active)	70% (active)	98% (active)	90.9% (active)
Cc1cc(SCC(=O)c2ccc(Cl)cc2)cc(C)[o+]1	-3%	90% (active)	95.8% (active)	-1%	90% (active)	95.5% (active)	-2%	93% (active)	96.4% (active)	-13%	73% (active)	88.7% (active)	-2%	87% (active)	96.3% (active)	-9%	78% (active)	92.3% (active)
COc1ccc(OC)c(C[P+](c2ccccc2)(c2ccccc2)c2ccccc2)c1	97% (active)	96% (active)	98.7% (active)	97% (active)	99% (active)	98.9% (active)	97% (active)	99% (active)	98.5% (active)	92% (active)	99% (active)	98.8% (active)	96% (active)	99% (active)	99% (active)	98% (active)	99% (active)	99% (active)
CCOC(=O)C(C=O)(C=O)c1ccccc1	6%	42%	71.5% (active)	4%	19%	8.5%	7%	18%	61%	4%	24%	43.2%	-3%	14%	-36.4%	-1%	32%	44.5%
COc1ccc(C(=O)C2=C(C)Nc3ccc(Br)cc3S2)cc1	-2%	27%	4.55%	-2%	20%	14.1%	-12%	44%	-4.7%	-8%	16%	-3.4%	-9%	38%	-0.3%	-7%	23%	12.4%
Cc1c(-c2ccccc2)sc(/N=C/c2cc(Br)cc(Br)c2O)c1C#N	-17%	63%	5.9%	10%	34%	25.3%	15%	84% (active)	29%	11%	12%	10.8%	5%	75% (active)	19.2%	10%	60%	62.9%
COc1nc2c(ccn2C2OC(COC(C)=O)C(OC(C)=O)C(OC(C)=O)C2OC(C)=O)c(=O)n1C (configuration not stated)	2%	-2%	15.2%	1%	-4%	14.8%	-5%	-5%	4.45%	-2%	-3%	2.35%	-2%	-8%	-5.9%	1%	-2%	2.15%
Cc1c(Cl)c(Cl)cc([N+](=O)[O-])c1Cl	41%	49%	24.9%	51%	45%	37.6%	-5%	15%	46%	31%	47%	-6.9%	11%	38%	52.4%	25%	46%	19.4%
CCN(CC)CC(O)CNc1cc(C)nc(/N=C(\N)Nc2ccc(Cl)c(Cl)c2)n1 (configuration not stated)	0%	64%	88.8% (active)	-21%	34%	57.3%	-11%	54%	87% (active)	-3%	19%	31.7%	-2%	30%	34.2%	12%	86% (active)	81.2% (active)
Fc1ccc(CN2COc3c(ccc4cccnc34)C2)cc1	-5%	32%	59.4%	-2%	17%	27.1%	2%	34%	62.4%	3%	70% (active)	41.2%	-5%	50%	77% (active)	-1%	57%	9.45%
COc1ccccc1C(=O)N(Cc1ccccc1)c1ccc(Cl)c(C(=O)OC(C)C)c1	28%	59%	15.3%	-7%	14%	1.25%	1%	33%	-33.3%	-6%	14%	10.5%	-55%	15%	-8.1%	3%	31%	19.1%
COC1=CC2=CCC3C(CCC4(C)C(C(C)=O)CCC34)C2(C)CC1 (configuration not stated)	-8%	5%	42.5%	-7%	4%	13%	-1%	40%	49%	-2%	14%	0.75%	-17%	-5%	47.6%	-12%	-2%	51.1%
O=C(Nc1c(Cl)cc([N+](=O)[O-])cc1Cl)/C(=N\Nc1cccc(Cl)c1)c1c(O)c2ccccc2oc1=O	15%	15%	69%	25%	25%	18.1%	14%	14%	-1%	8%	8%	25.7%	5%	5%	31%	26%	26%	47.3%
